Shown are actives, neighbours in structure and some others; about 7.9% of the full set was active somewhere.
Lassa entry inh – blocks Lassa virus binding to or entry into cells. Lassa virus pseudotype entry inhibition, cell reporter. Potency, µM (titrated, usually from 37.9 µM), without a hit: top-dose activity change, negative = inhibition, actives largely listed as inhibitors. 300,000 compounds, 1.2% hits. AID 540256; calls by dose curve; tested in HEK293 cells; also: potency is read from the fitted curve at half-maximal effect; nearly all actives have a fitted effect of over 50% in size
HCMV inh – inhibitors of human cytomegalovirus | HFF cells, HCMV-luciferase reporter, 72 h; stronger effect = lower value | activity change, negative = inhibition, % at 57.5 µM | 410,000 compounds, 4.5% hits; in the data active = activity change below about -60%; inconclusive = no clear call, values can overlap the other calls; inactive = above about -39%
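Screen run at 2 compound doses on HFFs infected with reporter HCMV, MOI 1 PFU/cell. Luciferase activity from cell lysates at 72 h post infection gave inhibition relative to buffer-only and Salinomycin wells.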
MARV entry inh – Marburg virus entry inhibition; Potency, µM (top dose mostly 37.8 µM), inactives show at the top dose activity change, negative = inhibition, actives largely listed as inhibitors; 300,000 compounds, 1.8% hits; AID 540276; Marburg virus pseudotyped entry inhibition, cell reporter; calls by dose curve; tested in HEK293 cells; also: potency is read from the fitted curve at half-maximal effect
HCV inh – blocks hepatitis C virus | AID 651820 | Huh7.5.1 HCVcc-Cre infection, luciferase reporter, 44 h | 340,000 compounds, 3.4% hits | Potency, µM (top dose mostly 41.8 µM), for the others: top-dose activity change, negative = inhibition, most hits filed as inhibitors; active = well fitted inhibition curve with a large enough effect; inconclusive = small, poorly fitted or top-dose-only effect, or another doubt; inactive = no such curve, though single readings can be large or run the other way; also: potency is read from the fitted curve at half-maximal effect
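Cells seeded at 1,000/well and cultured 4 h, then compounds added followed by HCVcc-Cre virus (~0.5 moi). After 44 h further culture, luciferase substrate was added, plates held 15 min at room temperature, and luminescence read for 15 sec.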
FMDV inh – antivirals against foot and mouth disease virus; 410,000 compounds, 1.2% hits; Potency, µM (doses to about 57.9 µM), for inactives: at the top dose activity change, negative = inhibition, usual class: inhibitors; FMDV antiviral cell-based qHTS; calls by dose curve; tested in HEK293T cells; also: read-out not given here; potency is read from the fitted curve at half-maximal effect; nearly all actives have a fitted effect of over 45% in size
* marks the source's active call; other numbers are inactive results; ? = inconclusive; . = no result given; ! = not active in a repeat; [ ] = dose if it differs, or a comment. % is scaled to controls: 0 for no effect and ±100 for the full control effect.

SMILES	Lassa entry inh	HCMV inh	MARV entry inh	HCV inh	FMDV inh
COc1ccc(C(=O)/C(C#N)=N/Nc2ccc([N+](=O)[O-])cc2)cc1	.	-114*	.	1.6µM*	?
O=C1C=C(O)c2ccccc2C1=O	.	.	.	.	7%
COc1ccc2[nH]c(=O)c(C(c3nnnn3C3CCCC3)N(C)C3CCCCC3)cc2c1 (stereo unspecified)	2%	-20	5.2µM*	-12%	33%
Cc1cc(N2CCOCC2)c2c(N)c(Br)cc(C)c2n1	3%	-82*	-30%[46.1 µM]	?	?
CCCC(=O)OCCNc1cc(SCCC(=O)OC)c2nonc2c1[N+](=O)[O-]	9%	12	?	28%	-14%
Nc1nc(-c2ccc(F)cc2)cc(C(F)(F)F)n1	?	23	3%	?	-19%
CC(C)CCn1c(=O)c2sccc2n2c(CCCC(=O)N3CCC(N4CCCCC4)CC3)nnc12	.	?	.	13µM*	-19%
CCOc1ccc(C2c3[nH]c4ccccc4c3CCN2C(=O)Cc2cccc(OCC)c2OCC)cc1 (stereo unspecified)	?	16	.	.	-5%
COc1ccc(S(=O)(=O)N2CCCCCC2)cc1N(C)S(=O)(=O)c1ccc(C)cc1	?	-77*	?	?	-2%
COc1cc(C(=O)ON=C2C=C(C)C(=O)C(C)=C2)cc(OC)c1OC	0%	-62*	-25%	17%	-16%
Cc1c(C(=O)Nc2ccccc2F)sc2ncn(CC(=O)N3CCCCC3)c(=O)c12	.	-12	.	-16%	-3%
O=C(NCCN1CCOCC1)c1cc2ccccc2oc1=O	5%	-20	?	3.2µM*	27%
O=C(NCCc1ccccc1)c1cccc(NC(=O)C2CC2)c1	?	103	.	0.56µM*	64%
Cc1ccc(C)c(S(=O)(=O)N2CCN(C(=O)CCC(=O)NCc3ccc(Cl)cc3Cl)CC2)c1	.	-27	.	-8%	?
CC(C)(C)C(=O)Nc1ccc(N2CCN(c3ccc(C(F)(F)F)cn3)CC2)nc1	7%[46.1 µM]	-10	6%[46.1 µM]	-10%	-15%
C=CCN(c1ccc(F)cc1)S(=O)(=O)c1cc(C(=O)NC2CC2)ccc1Cl	.	-35	.	.	?
Cc1ccc2c(c1)[C@H]1[C@H](CO2)[C@H](c2ccccc2)[C@]2(C)C(=O)Nc3cc(F)c(F)cc3C(=O)N12	.	-70*	.	?	?
CC(C)c1ccc(NC2CCCN(C(=O)CC3CCCC3)C2)cc1 (stereo unspecified)	.	-36	.	-29%	-7%
CSC1=C(C#N)C(=O)NC(c2ccccc2O)S1 (stereo unspecified)	26%	11	-2%	19%	?
CC(=O)Nc1nonc1-c1nc2ccccc2n1CC1CC1	-32%	-67*	?	?	-20%
CCS(=O)(=O)Nc1ccc(C2=NN(C(=O)c3ccco3)C(c3ccc(Cl)o3)C2)cc1 (stereo unspecified)	?	2	?	22µM*	28µM*
COC(=O)c1cc(S(=O)(=O)N2CCOCC2)c(Cl)cc1N1CCOCC1	-8%	10	0%	9%	-13%
CC(=O)N(C)c1ccc(N=Nc2ccc3ncccc3c2)cc1	10µM*	30	?	-27%	-15%
CCn1c(-c2ccc(S(=O)(=O)N3CCOCC3)cc2)csc1=Nc1ccc(C)c(Cl)c1	?	3	.	.	?
COc1ccc(CNC(=O)C2CCN(c3nnc(C)c4c(C)n(-c5ccc(C)cc5)nc34)CC2)cc1	-3%[46.1 µM]	-107*	.	.	-22%
SMILES	Lassa entry inh	HCMV inh	MARV entry inh	HCV inh	FMDV inh
S=C(NCCc1ccccc1)Nc1ccc(Cl)cc1	4%	-79*	20%	?	35%
CCCN(C(=O)C1CSC2(C)CCC(=O)N12)c1c(N)n(Cc2ccccc2)c(=O)[nH]c1=O (stereo unspecified)	-4%	-37	-11%[46.1 µM]	2%	?
CCN1C(=O)[C@@H]2[C@H]3[C@H](O)[C@H](O)CC(=NNC(=O)OCc4ccccc4)[C@@H]3CC[C@H]2C1=O	?	.	-8%[14.2 µM]	.	.
O=C(Oc1c(-c2ccccc2Cl)oc2ccccc2c1=O)c1ccc(Cl)cc1	?	8	?	2%	8%
COC(=O)C(c1ccccc1)(c1cn(C)c2ccc(OC)cc12)C(Nc1ccccc1)c1ccccc1 (stereo unspecified)	.	-24	.	.	.
O=C(CN1CCN(CCN2C(=O)c3cccc4cccc(c34)C2=O)CC1)c1ccc(Cl)cc1	0%	.	-20%	?	.
CN1CCN(Cc2nc3ccccc3c(=O)n2CC#N)CC1	.	19	.	6%	-9%
COCCNC(=O)C1CCN(C(=O)c2cc3sccc3n2Cc2ccc(F)cc2)CC1	.	.	.	?	-29%
CCCCNC(=O)C1(C)CCCCN1C(=O)c1cc(-c2ccccc2)cs1 (stereo unspecified)	.	-7	.	.	-21%
Cc1cc(-c2ccccc2)nc(N/N=C/c2ccc(O)cc2)n1	8.9µM*	-16	?	11µM*	-27%
COc1cccc(/C=N/NC(=O)c2[nH]c(C)c(C(=O)N/N=C/c3cccc(OC)c3O)c2C)c1O	?	57	8.9µM*	?	32%
CC1=C(C(=O)OCCNC(=O)c2ccccc2O)C(c2ccccc2[N+](=O)[O-])C(C(=O)OCC2CCCO2)=C(C)N1 (stereo unspecified)	10µM*	?	?	?	28µM*
CCCCNS(=O)(=O)c1ccc2nc(SCC(=O)c3ccccc3OC)[nH]c2c1	-13%	-79*	?	?	-10%
Cc1ccc(CC(=O)Nc2cccc(C(=O)Nc3c(C)n(C)n(-c4ccccc4)c3=O)c2)cc1C	.	-32	.	.	-9%
CC(=O)NCCNC(=O)c1cnn(-c2nccc(-c3cc(C)sc3C)n2)c1C	.	.	.	.	-8%
COc1ccc(-c2c3c(=O)n(C)c(=O)n(C)c3c3n2-c2ccccc2NC3c2ccco2)cc1 (stereo unspecified)	0%[46.1 µM]	14	?	.	?
FC(F)(F)c1nnc(-c2ccccc2)nc1Sc1ccc(Cl)cc1	?	84	15µM*	?	-20%
CCN(CC)S(=O)(=O)c1cccc(C(=O)NC(Cc2c[nH]c3ccccc23)c2nnc3n2CCC3)c1 (stereo unspecified)	?	-61*	-1%	32%	-2%
CCOC(=O)c1sc(-c2ccccc2)cc1NC(=O)Nc1ccccc1	4%	-36	?	10µM*	-29%
COc1cccc(NC(=O)CCC2CCN(Cc3nccs3)CC2)c1	-21%	18	1%	-8%	-9%
Cc1cc2c(C)nc(-c3ccccc3)nc2o1	29%	30	2%[46.1 µM]	3.5µM*	73%
O=C1c2cccnc2C(Nc2ccc(Cl)cc2)N1Cc1cccs1 (stereo unspecified)	-18%	-65*	?	3%	-15%
COc1ccc(OC)c(C(=O)Cn2nnc3ccccc3c2=O)c1	18%	-21	13%	-19%	14%
CCOC(=O)c1c(N)sc(N)c1C(=O)OCC	-4%	-1	-11%	12%	32µM*
Cn1c(=O)c2c(nc(Oc3ccc4ccccc4c3)n2C)n(C)c1=O	6%	-76*	-13%	-15%	-17%
COc1ccc(-n2nc3c(N4CCCC(C(=O)NCc5ccc(C)cc5)C4)nnc(C)c3c2C)cc1 (stereo unspecified)	?	-72*	.	.	-3%
CCOC(=O)N1CCC(NC(=O)CSCc2nc(-c3ccccc3Cl)oc2C)CC1	?	-22	-14%[46.1 µM]	-28%	-22%
O=C(C[C@H]1CC[C@@H]2[C@H](COC[C@@H](O)CN2C(=O)C2CC2)O1)NCc1ccccc1Cl	.	-31	.	.	-2%

Bioassay records: PubChem, National Center for Advancing Translational Sciences (NCATS)
